Measured values: paper PMC4336329 (PLoS ONE, 2015)
Out of some 310,000 compounds screened, about 2,200 (0.71%) showed an effect of 50% or more. Effects have a minus sign here. The sample as a whole holds a higher share of strong results than the screen did.

Target: human ether-à-go-go-related gene (hERG) potassium channel (human, UniProt Q12809)
Assay: primary screen, population patch clamp on CHO cells stably expressing hERG; higher = less effect of the substance

human ether-à-go-go-related gene (hERG) potassium channel, sequence (Q12809 whole entry, looked up): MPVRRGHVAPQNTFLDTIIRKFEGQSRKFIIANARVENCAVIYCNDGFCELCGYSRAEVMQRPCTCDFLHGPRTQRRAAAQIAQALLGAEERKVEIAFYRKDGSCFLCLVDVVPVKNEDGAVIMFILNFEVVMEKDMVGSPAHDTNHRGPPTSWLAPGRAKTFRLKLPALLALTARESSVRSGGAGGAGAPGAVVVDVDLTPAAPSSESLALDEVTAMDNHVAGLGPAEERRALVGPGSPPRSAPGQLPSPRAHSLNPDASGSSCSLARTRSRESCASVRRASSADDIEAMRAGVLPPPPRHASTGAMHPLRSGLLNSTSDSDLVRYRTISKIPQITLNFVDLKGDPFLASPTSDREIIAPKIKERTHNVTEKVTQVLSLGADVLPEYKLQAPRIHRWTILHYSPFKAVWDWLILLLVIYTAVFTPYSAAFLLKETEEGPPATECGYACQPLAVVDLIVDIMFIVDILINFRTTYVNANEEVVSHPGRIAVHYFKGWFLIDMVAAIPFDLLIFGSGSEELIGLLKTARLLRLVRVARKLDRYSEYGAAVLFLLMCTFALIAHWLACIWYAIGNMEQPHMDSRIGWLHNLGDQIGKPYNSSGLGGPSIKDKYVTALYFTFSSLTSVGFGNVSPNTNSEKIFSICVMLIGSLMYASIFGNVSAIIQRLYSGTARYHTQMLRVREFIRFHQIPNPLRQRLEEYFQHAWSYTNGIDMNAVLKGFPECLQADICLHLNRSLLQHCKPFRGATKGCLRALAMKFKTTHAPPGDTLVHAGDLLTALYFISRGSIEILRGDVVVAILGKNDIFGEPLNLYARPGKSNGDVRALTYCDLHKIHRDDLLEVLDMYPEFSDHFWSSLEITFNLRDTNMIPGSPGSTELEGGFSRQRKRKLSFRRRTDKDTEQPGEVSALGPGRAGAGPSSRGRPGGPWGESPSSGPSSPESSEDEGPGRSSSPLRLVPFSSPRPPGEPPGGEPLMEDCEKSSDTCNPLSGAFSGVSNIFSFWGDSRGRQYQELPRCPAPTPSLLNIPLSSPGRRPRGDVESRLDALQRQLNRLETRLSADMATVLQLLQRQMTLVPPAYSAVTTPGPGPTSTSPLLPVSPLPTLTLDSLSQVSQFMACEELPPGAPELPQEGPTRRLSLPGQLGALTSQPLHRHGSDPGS

SMILES	hERG current change (%, negative = inhibition) at 1uM
CC(=O)c1ccc(NC(=O)C(C)N2CCN(C/C=C/c3ccccc3)CC2)cc1 (stereo not shown)	-41%
O=[N+]([O-])c1cccc(/C=N/NC2=NCCCCC2)c1	-70.9%
O=C(NCc1ccco1)c1sc(=S)n2c1[nH]c(=O)c1ccccc12	-4.07%
COc1ccc(OC)c(C(O)c2nc3ccccc3n2C(C)C)c1 (stereo not shown)	12.9%
Cc1ccc(C2C(=O)N(C3CCC(C)CC3)CC(=O)N2C2CCCC2)cc1 (stereo not shown)	-13.1%
O=C(CN1CCN(S(=O)(=O)c2ccc(Br)cc2)CC1)N/N=C/c1ccncc1	-51.8%
C/C(=N\NC(=O)CN1CCN(S(=O)(=O)c2ccc(C)cc2)CC1)c1ccc(O)cc1	9.16%
CCOC(=O)C1(CCOc2ccccc2)CCN(Cc2ccc(NC(C)=O)cc2)CC1	-38.6%
CCOC(=O)CSc1cn2c(n1)CCC2	14.5%
CCCCN(C)CCN1C(=O)C2C(C(=O)Nc3ccc(C)cc3)C3C=CC2(O3)C1C(=O)NC1CCCCC1 (stereo not shown)	15.1%
CN1CCN(C(=O)/C(=C/c2ccc(N(C)C)cc2)NC(=O)c2ccccc2)CC1	7.18%
N=c1c(C(=O)NCc2ccccc2)cc2c(=O)n3ccccc3nc2n1CCCN1CCOCC1	-80.7%
COc1ccc(C(=O)Nc2nnc(SCC(=O)NC3CCCC3)s2)c(OC)c1	14.4%
CC1CN(CCCOc2ccc([N+](=O)[O-])cc2)CC(C)O1.O=C(O)C(=O)O (stereo not shown)	-59.6%
Cc1nnsc1C(=O)N1CCCC(N2CCN(c3ccc(F)cc3)CC2)C1 (stereo not shown)	12.3%
CCOC(=O)C1(Cc2ccccc2)CCN(Cc2cccc3c2OCO3)CC1	1.36%
CCn1c(=O)c(C(=O)CN2CCN(Cc3ccc4c(c3)OCO4)CC2)c(N)n(Cc2ccccc2)c1=O	-67.4%
CSc1nc(NCC(C)C)c2c3c(sc2n1)CN(C)CC3	-9.92%
CC(C(=O)N1CCN(c2ccccc2)CC1)c1ccc([N+](=O)[O-])cc1 (stereo not shown)	-12.2%
CCn1c(SCC(=O)Nc2nonc2C)nnc1-c1ccoc1C	7.63%
COc1ccc(C2NC(=O)c3ccccc3O2)cc1OC (stereo not shown)	8.88%
COc1cc2cc(C(c3nnnn3C(C)(C)C)N3CCc4ccccc4C3)c(=O)[nH]c2cc1OC (stereo not shown)	-3.88%
O=C(/C=C/c1ccc(F)cc1)NC(=S)Nc1ccccc1O	13.6%

SMILES	hERG current change (%, negative = inhibition) at 1uM
COCCNC(=S)NC1CC2CCCC(C1)N2Cc1cccs1 (stereo not shown)	-1.25%
O=C(c1ccc(-c2ccc([N+](=O)[O-])cc2)o1)N1CCCCC1	-10.5%
O=C(CN1CCC(n2cnc3cc(F)ccc32)CC1)Nc1ccccc1Br	-23.5%
COc1ccc(CN2C3CCCC2CC(NC(=O)Nc2ccccc2)C3)cc1 (stereo not shown)	-64%
CCCOc1ccc(C2C(C(=O)c3ccc(C)o3)=C(O)C(=O)N2Cc2ccco2)cc1OCC (stereo not shown)	14.9%
COc1ccc(CN2CCN(CCCc3ccccc3)C(CCO)C2)c(O)c1 (stereo not shown)	-71.2%
Cc1csc2nc(CSc3nc4ccccc4o3)c(Br)n12	15.9%
CCN(CC(=O)NCc1ccc(Cl)cc1)C(=O)CCC(=O)c1ccc(F)cc1	-52.2%
O=c1[nH]c(SCc2ccccc2)nc2c1cnn2-c1ccc(F)cc1	4.7%
Fc1ccccc1N1CCN(CCCc2ccccc2)CC1	-18.4%
CCOC(=O)CCc1c(C)nc2cc(-c3ccc(F)cc3)[nH]n2c1=O	8.2%
O=[N+]([O-])c1cc([N+](=O)[O-])c(Oc2cc(Cl)cc(Cl)c2)cc1NN1CCCCC1	11.6%
COc1cc(OC)cc(C(=O)N2CCN(C(=O)COc3ccc4ccccc4c3)CC2)c1	-4.51%
CCOc1ccccc1NC(=O)C(OC(=O)c1ccccc1)c1ccccc1 (stereo not shown)	32.8%
COc1ccc(-n2c(CNC(=O)COc3ccc(Cl)cc3)n[nH]c2=S)cc1	16.9%
COc1ccc(NC(=S)N2CCC(c3nc4ccc(Cl)cc4[nH]3)CC2)c(OC)c1	1.15%
CS(=O)(=O)O.c1ccc(-c2ccc3c(c2)c2c4n3CCN=C4CCC2)cc1	2.12%
N#Cc1c(NC(=S)NC(=O)C2CCCC2)sc2c1CCCCC2	10.1%
CC1CCCCN1CCNC(=O)CC1Oc2ccccc2NC1=O (stereo not shown)	5.21%
Cc1ccc(N/C(N)=N/c2nc(C)cc(N3CCCCC3)n2)c(C)c1	-79%
CCCCC(=O)NNC(=S)NC(=O)C(c1ccccc1)c1ccccc1	12.3%
COc1ccc(-c2nc(CN3CCN(Cc4ccccc4)CC3)c(C)o2)cc1	4.17%
N#Cc1ccc(C2=CC(=O)C[C@H](c3ccc(Cl)cc3)C2)cc1	-51.9%

SMILES	hERG current change (%, negative = inhibition) at 1uM
COc1ccc2c(ccc[n+]2CC(=O)c2ccc(C)cc2)c1.[Br-]	8.14%
Cc1ccnc(SCc2ccc([N+](=O)[O-])cc2)n1	-1.04%
Cc1cc2c(cc1C)C(c1ccccc1Br)CC(=O)N2 (stereo not shown)	13.7%
COc1cc(C(=O)N2CCN(C/C=C/c3ccccc3)CC2)cc(OC)c1OC	-2.2%
CCOc1cc(CN2CCC(CO)(Cc3cccc(C(F)(F)F)c3)CC2)ccc1OC	-78%
CC(=O)Oc1ccc(-c2cccc(C(=O)NCCO)c2)cc1	16.3%
Cc1cccc(OCC(=O)Nc2ccc(C(=O)NCC(C)C)cc2)c1	4.42%
O=C(Nc1nc(-c2nc3ccccc3s2)cs1)C1COc2ccccc2O1 (stereo not shown)	13.3%
N#CC1=C(N)Oc2nc[nH]c(=O)c2C1c1cccs1 (stereo not shown)	17.3%
CCc1ccc2oc(-c3cc(N)ccc3O)nc2c1	9.06%
CCCOc1ccc(N2CC(C(=O)Nc3ccccc3C(=O)NC)CC2=O)cc1 (stereo not shown)	-56.5%
CN(C)CCCn1c(N)c(C#N)c2nc(C#N)c(C#N)nc21	11.4%
COC(=O)C1=C(O)C(C(=O)OC)C(c2ccc(C)cc2)C(C#N)(C#N)C1c1ccc(C)cc1 (stereo not shown)	6.75%
O=C(COc1ccc(S(=O)(=O)N2CCOCC2)cc1)N1CCCCCC1	25.1%
CSc1ccc(CN(C)CC(=O)NCc2ccccc2)cc1	-11.1%
CC1CCCN(CC(O)COc2ccc(-c3ccccc3)cc2)C1 (stereo not shown)	-57.8%
O=C(Nc1ccccc1)N1CCCc2ccccc21	-28.2%
COCCNC(=O)CSc1nc2sccc2c(=O)n1-c1ccccc1	16.6%
COCC1CCN(Cc2cn[nH]c2-c2ccc(OC)c(F)c2)C1 (stereo not shown)	3.17%
Cl.Nc1nc(N2CCCCC2)nc2ccccc12	-15.9%
CCOCc1c(C(=O)NC2CCCCCC2)oc2ccccc12	-1.11%
